Test in all cases: NCI-60 one-dose screen, 48 h (100 = growth as untreated, 0 = no growth, -100 = all killed)
What all share (conditions): 10 µM unless noted

The test system of assay [1] is NCI-H23 lung.
Assay [2] deals with NCI-H226 lung.
For assay [3], the system named is NCI-H322M lung.
Assay [4] has as its system HOP-62 NSCLC.
Assay [5] has as its system NCI-H460 lung.
The test system of assay [6] is HOP-92 NSCLC.
Assay [7] concerns NCI-H522 lung.
Assay [8] deals with A549/ATCC NSCLC.
Assay [9] has as its system 786-0 renal.
The subject of assay [10] is COLO 205 colon.
Assay [11] relates to DU-145 prostate.
For assay [12], the system named is K-562 leukemia.
For assay [13], the system named is MALME-3M melanoma.
For assay [14], the system named is MDA-MB-231 breast.
For assay [15], the system named is RXF 393 renal.
Assay [16] has as its system SF-268 CNS.
The test system of assay [17] is SF-539 CNS.
Assay [18] concerns UACC-257 melanoma.
In assay [19] the test system is M14 melanoma.
Assay [20] has as its system SF-295 CNS.

Molecules are shown by their SMILES. The panel holds about 83,000 compounds, 20% with a hit somewhere; the sample as a whole holds those more often.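 How to read the values: 0–100, growth inhibition (40 = 60% inhibited); 0, no net growth; -100 to 0, cell death (-40 = 40% of starting cells died; -100 = all dead).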 Unmarked numbers belong to inactive results. The source made the active and inactive calls. The calls were made as follows: active = growth percent below 10; inactive = the rest.

The record followed here is PubChem BioAssay (NCI).

As for `CCC1(C)CC(CCNCc2ccccc2O)(c2ccc(C)cc2)CCO1` (stereo not given), the growth is 101% in assay [1]; 107% in assay [2]; 108% in assay [3]; 108% in assay [4]; 102% in assay [5]; 105% in [6]. For the same compound, the growth in assay [7] was 108%; in assay [8], 101%; in assay [9], 101%; in assay [10] it was 115%; in [11], 103%; in assay [12], 101%. For the same compound, the growth in assay [13] was 109%; in [14], 106%; in assay [15], 111%; in [16], 105%; in assay [17], 99.1%; in [18], 107%. Besides, the growth in assay [19] is 104%.

As to `N#C[S-].[Au+].c1ccc(CN2[CH-]N(Cc3ccccc3)C(c3ccccc3)=C2c2ccccc2)cc1`, the growth is 8.69% (active) in [1]; 24.4% in assay [2]; 30.3% in assay [3]; 16% in assay [4]; 4.03% (active) in assay [5]; -25% (active) in [6]. Also, the growth was -30.9% (active) in assay [7]; 12.8% in [8]; 7% (active) in assay [9]; -76.9% (active) in [10]; 23.6% in assay [11]; 0.413% (active) in assay [12]. Besides, the growth is -5.77% (active) in assay [13]; -36% (active) in assay [14]; 3.56% (active) in assay [15]; 29.9% in [16]; 22.9% in assay [17]; -9.77% (active) in assay [18]. For the same compound, the growth in [19] is 15.8%.

Regarding `CN(C)C(=O)Oc1ccccc1`, the growth in [1] is 104%; in [2], 105%; in assay [3], 109%; in assay [4], 96.3%; in assay [5], 97.5%; in assay [6], 101%. The growth in assay [7] was 112%; in [8] it was 103%; in assay [9], 107%; in assay [10] it was 112%; in assay [11], 108%; in assay [12] it was 111%. Moreover, the growth in assay [13] was 109%; in assay [14], 115%; in assay [15], 122%; in [20], 103%; in [17], 93.7%; in [18], 98.9%.

As for `O=C(O)C(O)C(O)C1[O][Sb]([c]2ccc([N+](=O)[O-])cc2)[O]C1CO` (stereo not given), the growth in assay [1] was 101%; in [2], 93.4%; in assay [3] it was 102%; in assay [4], 110%; in assay [5] it was 100%; in assay [6], 102%. Moreover, the growth in [7] is 94.6%; in assay [8] it was 94.4%; in assay [9], 104%; in [10], 115%; in assay [11], 116%; in assay [12] it was 99.6%. Also, the growth is 116% in assay [13]; 99.3% in assay [14]; 106% in assay [16]; 101% in [20]; 102% in assay [17]; 95.7% in [18]. The growth in assay [19] was 106%.

As for `CC1(C)N=C(N)N=C(N)N1c1ccc(CCCCc2ccc(Cl)c(S(=O)(=O)F)c2)c(Cl)c1`, the growth is 20.4% in [1]; 44.2% in [2]; 45.5% in assay [3]; 18.1% in assay [4]; 16.3% in assay [5]; -0.0536% (active) in [6]. The growth was -14.7% (active) in assay [7]; 15.4% in assay [8]; -20.2% (active) in [9]; 36.3% in assay [10]; 35.3% in assay [11]; 9.3% (active) in assay [12]. In addition, the growth was 17.4% in [13]; 52.6% in assay [14]; 18.7% in [16]; 18.7% in [20]; 14% in assay [17]; 18.3% in [18]. In addition, the growth in assay [19] was 20.7%.

In the case of `O=P1(NCCCl)OCCCN1CCCl` (stereo not given), the growth in assay [1] was 107%; in [2], 109%; in assay [3] it was 106%; in assay [4] it was 108%; in assay [5] it was 109%; in assay [6], 97.4%. The growth in assay [7] was 99.5%; in assay [8], 121%; in assay [9], 93.5%; in assay [10], 112%; in assay [11] it was 110%; in assay [12], 95.8%. Besides, the growth in assay [13] was 120%; in assay [14], 120%; in assay [16], 109%; in assay [20], 99.2%; in [17] it was 98.3%; in [18], 116%. In [19], the growth was 106%.

Consider `CC(=O)OCC1O[C@@H]([S-])C(OC(C)=O)[C@H](OC(C)=O)[C@@H]1OC(C)=O.[Au+].c1ccc(CN2[CH-]N(Cc3ccccc3)C(c3ccccc3)=C2c2ccccc2)cc1`, for which the growth in assay [1] is 28.5%; in [2] it was 72.5%; in [3], 82.7%; in assay [4], 92.8%; in assay [5], 62%; in assay [6] it was -7.44% (active). For the same compound, the growth in assay [7] was -47.6% (active); in [8], 76.3%; in assay [9], 40.1%; in assay [10], 13.8%; in [11] it was 68.5%; in assay [12], 1.59% (active). Besides, the growth in assay [13] is -30.2% (active); in assay [14], -29.4% (active); in [15] it was -52.3% (active); in [16] it was 33.4%; in assay [17], 70.7%; in assay [18], 65.5%. For the same compound, the growth in assay [19] is 48.5%.

Turning to `Clc1ccc2nnnn2n1`, the growth in [1] is 54.4%; in assay [2], 66.6%; in [3] it was 85.2%; in [4], 55.7%; in assay [5], 20.7%; in [6] it was -3.54% (active). In addition, the growth in assay [7] was 13.2%; in assay [8], 77.3%; in assay [9], 23%; in [10] it was -77.3% (active); in assay [11], 3.28% (active); in assay [12] it was -11.3% (active). Besides, the growth in [13] is 66.2%; in assay [14], 36.8%; in [16], 25%; in assay [20] it was 67.7%; in assay [17], 47%; in assay [18], 41.1%. Further, in [19], the growth was 37.7%.

For `C[CH2][Sn]([Cl])([Cl])[CH2]C.Oc1ccccc1C=NCCN=Cc1ccccc1O`, the growth in [1] is 103%; in assay [2], 99.1%; in assay [3] it was 101%; in assay [4], 99.2%; in [5], 107%; in assay [6], 95.2%. Further, the growth was 9.48% (active) in assay [7]; 96% in assay [8]; 116% in [9]; 116% in assay [10]; 111% in [11]; 84.2% in assay [12]. Also, the growth is 95.6% in [13]; 107% in [14]; 118% in assay [15]; 106% in [16]; 87.9% in [17]; 94.1% in assay [18]. The growth in assay [19] is 112%.
